Screening results from PubChem BioAssay.
The full list was thinned out, with hits kept by preference.
D1 allo mod = allosteric modulators of human D1 dopamine receptor | P21728 | B-score at 10 µM | 58,000 tested, 5.9% active | HEK293 D1, CRE-luciferase, dopamine EC30 potentiation; actives deviate in either direction | AID 641;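 active = luminescence count or its row- and column-corrected plate score outside the 99.7% band of the plate's sample wells, on either side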
TNAP act DEA = human TNAP activation, intermediate phosphate acceptor; P05186; purified TNAP, CDP-star luminescence, 100 mM DEA, 30 min; hits give high values; scale: 0 levamisole-inhibited, 1 vehicle-only enzyme; activation factor at 20 µM; 64,000 tested, under 10 active; AID 813;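 active = activation factor of at least 2 at 20 µM, relative to controls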
Candida biofilm = kills Candida albicans biofilms | C. albicans biofilm + clotrimazole, Alamar Blue | inhibition, % at 6 µM | 85,000 tested, 0.14% active | AID 834;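 active = inhibition above 20%; inactive = inhibition below 20%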;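 also: preformed 24 hr biofilms exposed to compound for 48 hr; 0% = biofilm without compound and 100% = blank killed by clotrimazole plus chlorhexidine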
DAT uptake mod = modulates human dopamine transporter uptake under cocaine | 110,000 tested, 1.3% active | B-score at 10 µM | LLC-PK1 hDAT cells, [14C]-dopamine uptake with cocaine IC80; actives deviate in either direction | Q01959;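 active = Z score or B-score, a plate-position-corrected score, falls beyond the plate's 99.7% confidence bounds, in either direction; inactive = both scores lie inside the 99.7% bounds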;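 also: scored against the spread of the other compound wells on the same plate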
PLAP act = human PLAP activation | purified PLAP enzyme, luminescent substrate read-out; hits give high values | P05187 | activation fold at 20 µM | 96,000 tested, 1.2% active; in the data active = activation fold above about 2
Target sequence (P05187 whole entry, looked up): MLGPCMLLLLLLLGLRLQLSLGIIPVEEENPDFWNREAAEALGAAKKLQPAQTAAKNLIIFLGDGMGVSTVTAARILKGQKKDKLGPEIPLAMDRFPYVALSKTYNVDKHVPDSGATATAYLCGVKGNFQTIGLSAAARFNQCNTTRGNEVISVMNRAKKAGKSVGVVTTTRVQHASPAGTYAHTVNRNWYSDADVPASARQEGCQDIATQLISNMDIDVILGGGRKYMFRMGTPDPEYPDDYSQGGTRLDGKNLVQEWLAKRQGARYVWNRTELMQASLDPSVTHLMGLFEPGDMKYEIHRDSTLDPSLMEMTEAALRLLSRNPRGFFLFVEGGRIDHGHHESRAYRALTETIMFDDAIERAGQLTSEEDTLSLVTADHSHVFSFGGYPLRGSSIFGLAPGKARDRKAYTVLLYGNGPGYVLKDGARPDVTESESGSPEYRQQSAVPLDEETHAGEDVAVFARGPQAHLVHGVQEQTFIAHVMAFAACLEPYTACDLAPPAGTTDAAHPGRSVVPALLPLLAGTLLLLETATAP
HePTP inhibitor = blocks human HePTP tyrosine phosphatase; P35236; recombinant HePTP phosphatase activity, OD absorbance; 110,000 tested, 0.64% active; inhibition, % at 20 µM; in the data active = inhibition above about 50%;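 also: plate controls were vehicle for no effect and reference inhibitor for full effect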
An asterisk follows results filed as active; nt = no result shown.

SMILES	D1 allo mod	TNAP act DEA	Candida biofilm	DAT uptake mod	PLAP act	HePTP inhibitor
Oc1cccc2ccc(Nc3ccccn3)nc12	-4.1*	1.3	11	1.1	0.6	5
NC(=O)c1oc2ccccc2c1NC(=O)CN1CCCCC1	-0.54	0.9	-7	0.61	1.1	4
O=Cc1ccccc1OCc1ccc(I)cc1	nt	nt	nt	nt	nt	7
CCOc1ccc2nc(NC(=O)c3ccccc3[N+](=O)[O-])sc2c1	nt	nt	nt	nt	nt	1
Cc1ccc(-n2c(SCc3ccc(C#N)cc3)nnc2-c2ccccn2)cc1	-4*	1	9	-7.7*	1.6	0
CCC(c1ccccc1)c1nc(-c2ccccn2)no1 (stereo not drawn)	-7.1*	0.9	5	0.78	1	2
COc1cc(O)c(C(CCN2CCCC(C)C2)c2ccc(N(C)C)cc2)c(OC)c1 (stereo not drawn)	nt	nt	nt	2.2*	nt	nt
N#CCCCSc1nnc(-c2ccc(Cl)cc2)n1-c1ccccc1	1.3	1	2	-8.6*	1	-20
COc1ccc(-c2[nH]ncc2/C=C(/C#N)C(=O)NC2CCCCCC2)cc1	nt	nt	nt	2.8*	1.1	nt
Cc1c(Cl)cccc1NC(=O)/C(C#N)=C/c1ccc(I)o1	nt	nt	nt	nt	nt	-3
N#Cc1c(NC(=O)CSc2ncn[nH]2)sc2c1CCCCC2	-4.6*	1	7	0.3	1.1	-4
CC(=O)Nc1ccc(NC(=O)C(C)n2nc([N+](=O)[O-])c(Br)c2C)cc1 (stereo not drawn)	nt	nt	nt	1.2	1.1	nt
CCOC(=O)C1=C(C)NC(=S)NC1c1ccc(-c2cccc(Cl)c2C)o1 (stereo not drawn)	nt	nt	nt	-8.7*	0.9	nt
Cc1cccc(N2CC3=C(C2=O)C(c2ccccc2)NC(=O)N3C)c1 (stereo not drawn)	0.26	0.9	5	0.26	1	2
CC1=NN(c2ccccc2)C(=O)/C1=C/c1ccc(OC2CSC2)cc1	nt	nt	nt	nt	nt	-1
O=C(O)CSc1nnc(-c2cccs2)n1-c1ccccc1	nt	nt	nt	nt	nt	13
CC1CCCCN1S(=O)(=O)c1ccc2c(c1)oc(=O)n2CC(=O)O (stereo not drawn)	-0.45	0.9	7	-2.3*	1.1	-4
CCNC(=O)CC1S/C(=N\N=C(/C)c2ccc([N+](=O)[O-])cc2)NC1=O (stereo not drawn)	nt	nt	nt	nt	nt	4
c1ccc(-c2onc3ccc4c5ccccc5oc4c23)cc1	nt	nt	nt	nt	nt	-4
CCOC(=O)c1cnc2ccc(C(=O)OC)cc2c1NCc1ccco1	1.8	0.9	9	-0.065	0.9	-3
Cc1ccc(-c2c3c(=O)n(C)c(=O)n(C)c3c3nnc4ccccc4n23)cc1	0.66	1	2	nt	nt	10
COc1ccc(-c2nnn(CC(=O)N(C3CCCCC3)C(C)C(=O)NC3CCCC3)n2)cc1OC (stereo not drawn)	3.3	0.9	6	1.5	2*	10
O=C(Nc1cccc(O)c1)/C(=C\c1cccnc1)NC(=O)c1ccccc1	nt	nt	nt	nt	nt	-7
O=C(CN1CCOCC1)Nc1ccc(-c2nc3ccccc3[nH]2)cc1	nt	0.9	nt	-0.5	1	-1
O=C1N=c2ccccc2=C1c1sc(=S)[nH]c1O	nt	nt	nt	nt	nt	70*
SMILES	D1 allo mod	TNAP act DEA	Candida biofilm	DAT uptake mod	PLAP act	HePTP inhibitor
O=C(NCc1ccccc1)c1cnc2n(c1=O)CCS2	-3.5*	0.9	0	-0.43	1	9
CCOc1ccccc1COC(=O)c1cccc(-n2cnnn2)c1	10*	0.9	8	-0.96	0.7	7
CC(C)(CO)NC(=O)NC12CC3CC(CC(C3)C1)C2	nt	nt	nt	nt	nt	-7
CCN(CC)c1ccc(C2CC(=O)Nc3cc(OC)c(OC)cc32)cc1 (stereo not drawn)	0.031	0.9	6	2.4*	1.1	7
O=C1OC(/C=C/c2ccccc2)=NC/1=C/c1ccc(-c2ccc3c(c2)C(=O)NC3=O)o1	nt	nt	nt	nt	nt	71*
CCOC(=O)N1CCN(CC(O)c2ccc3cc[nH]c3c2)CC1 (stereo not drawn)	-0.8	1	1	0.65	1.5	-10
NNC(=O)c1cc(-c2cccc3ccccc23)n[nH]1	nt	nt	nt	nt	nt	-6
Cc1cccc(N2CCN(C(=O)C3CCN(S(=O)(=O)c4cccc5cccnc45)CC3)CC2C)c1 (stereo not drawn)	-3.8*	0.9	1	0.59	1.4	3
COC(=O)c1sccc1NC(=O)Nc1ccc(Cl)c(Cl)c1	nt	nt	nt	-7.9*	1	nt
CCCCCNC(=O)c1ccc(C(=O)NCCCCC)cc1	nt	nt	nt	nt	nt	4
O=C(Nc1cccc(S(=O)(=O)N2CCOCC2)c1)c1ccco1	nt	nt	nt	-1.2	1.1	nt
COC(=O)CSc1nc2ccc(C)cc2[nH]1	nt	nt	7	0.039	1.1	nt
COc1cc(/C=C2/SC(=S)NC2=O)cc(Cl)c1OCc1ccc(Cl)cc1Cl	nt	nt	nt	nt	nt	102*
Cc1cccc(-c2noc(CN(C(=O)c3ccc(Br)o3)C(C)C)n2)c1	-0.98	1	-4	1.8*	1.1	0
CCc1ccc(C(C)NC(=O)Cc2ccccc2)cc1 (stereo not drawn)	nt	nt	nt	nt	nt	-9
CCN(c1cccc(C)c1)S(=O)(=O)c1ccc2c3c(cccc13)C(=O)N2	nt	nt	3	0.99	nt	nt
CCOC(=O)C1CCN(CC(=O)Nc2c(C(=O)OC)[nH]c3ccccc23)CC1	-0.66	0.9	6	-8.2*	1.4	10
O=C(CSc1ncn[nH]1)Nc1ccc(F)cc1	nt	nt	nt	nt	nt	-1
CC(=O)Nc1cc(Oc2cccc(C)c2)cc([N+](=O)[O-])c1	nt	nt	nt	nt	nt	-14
c1ccc2nc(-c3nc4ccccc4[nH]3)ccc2c1	-4.8*	0.9	1	-0.37	1	8
O=C(CC(Nc1ccccc1)C(=O)O)c1ccccc1 (stereo not drawn)	nt	0.8	4	2.9*	1.2	6
O=C(Nc1ccc(CN2CCOCC2)cc1)c1cc2ccccn2n1	-7.3*	0.8	9	0.22	1.1	7
COc1ccc(-c2nc(N3CCCC3)nc3nn4c(C)cc(C)nc4c23)cc1	-0.82	0.9	5	nt	nt	2
CCOC(=O)c1c(-c2ccccc2)csc1NC(=O)c1nn(CC)cc1Br	-0.44	0.9	-1	-0.49	1	-3
CN(C1CCCCC1)S(=O)(=O)c1ccc(-n2cnnn2)cc1	0.87	0.9	2	-0.023	0.9	8
SMILES	D1 allo mod	TNAP act DEA	Candida biofilm	DAT uptake mod	PLAP act	HePTP inhibitor
COC(=O)c1[nH]c2ccc(Br)cc2c1NC(=O)CN1CCN(C2CCCCC2)CC1	0.11	0.9	4	2.9*	1.6	7
CCOc1cc(/C=C2\SC(=S)NC2=O)ccc1OCc1c(C)no[n+]1[O-]	nt	nt	nt	nt	nt	102*
COc1ccc(-c2cc(-c3cc(OC)ccc3O)[nH]n2)cc1	nt	nt	-1	-0.045	2.3*	nt
COc1ccc(C(=O)Nc2ccc(-c3nc4cc(C)ccc4o3)cc2)cc1Br	nt	nt	nt	nt	nt	0
O=[N+]([O-])c1cccc(S(=O)(=O)NCc2ccncc2)c1	nt	nt	nt	nt	nt	103*
O=C(COc1ccccc1F)Nc1nc(-c2cccs2)c(NC(=O)c2ccccc2)s1	nt	nt	nt	nt	nt	-1
O=C(CN1CCN(C(c2ccccc2)c2ccccc2)CC1)N1CCOCC1	0.047	0.9	6	-0.012	1.8	-4
N#C/C(=C(/O)CSc1nnc(Cc2cccs2)n1C1CCCCC1)c1nc2ccccc2[nH]1	nt	1	6	0.067	2.7*	-2
COc1ccc(OC)c(NC(=O)CSc2nnnn2-c2ccc3c(c2)OCO3)c1	1.4	0.9	2	-3.5*	1	8
COc1ccc(C)cc1S(=O)(=O)N(CC(=O)N1CCOCC1)Cc1ccccc1	-0.18	1	8	0.75	1.6	6
Cc1ccc2ccccc2c1CSCC(=O)Nc1ccccc1	nt	nt	nt	nt	nt	-1
CCc1ccc(NC(=O)CNC(=O)c2cn(-c3ccccc3OC)c(=O)c3ccccc23)cc1	nt	nt	4	1.9	2.2*	nt
CC1=C(C)C(=O)NC(Nc2nc(C)c3cc(C)cc(C)c3n2)N1 (stereo not drawn)	-3.2*	0.8	-3	nt	nt	11
